Results published in PubChem BioAssay AID504832 (National Center for Advancing Translational Sciences (NCATS), 2011).
Hit rate of the full screen: of about 310,000 compounds, about 18,000 (5.8%) were called active. Entries that show only a call come without a potency. Not shown: some 22% with an inconclusive outcome. Calls follow the shape of the dose curve; as a rule, active = well fitted inhibition curve with a large enough effect; inconclusive = small, poorly fitted or top-dose-only effect, or another doubt; inactive = no such curve, though single readings can be large or run the other way. Many of the other results were omitted from the sample, so actives are more common in it than they were.

assay: Primary qHTS for delayed death inhibitors of the malarial parasite plastid, 48 hour incubation; details: P. falciparum luciferase growth in erythrocytes; series mostly up to 28.7 µM
Summary of the method: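 A one-generation exposure of luciferase-tagged malaria parasites in RPMI 1640/Albumax erythrocyte culture, 37 C and 5% CO2. Inhibition is inferred from decreased luminescence after adding detection reagent.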
Potency is read from the fitted curve at half-maximal effect.

| Structure (SMILES) | Potency |
| --- | --- |
| Cc1ccc2c(c1)C1CN(C)CCC1N2C(=S)Nc1ccc(OC(F)F)cc1 (centres undefined) | inactive |
| CC(C)(C)C(=O)NC1CC2CCCC(C1)N2C(=O)Nc1ccccc1F (centres undefined) | inactive |
| Cc1cc(C)cc(C(=O)NCCN2CCOCC2)c1 | inactive |
| COc1ccc(NC(=O)Cn2ncn3c(cc4ccccc43)c2=O)c(OC)c1OC | 10.4 µM (active) |
| COc1ccc(CC(NC(C)=O)C(=O)NC2CCN(C(=O)c3ccc(Cl)cc3)CC2)cc1 (centres undefined) | inactive |
| CCCCCc1c(C)nc(N2CCN(Cc3ccc4c(c3)OCO4)CC2)[nH]c1=O | inactive |
| COc1ccc(N2CCN(C(=O)C3CCN(C(=O)c4ccccc4Cl)CC3)CC2)cc1 | inactive |
| CCOc1cccc(SCc2noc(C(=O)NC(C)C)c2C(=O)O)c1 | inactive |
| CSc1ccc(Cl)c(C(=O)OCC(=O)N2CCNC2=O)c1 | inactive |
| CN(CC(=O)Nc1ccccc1Cl)C(=O)c1ccccc1SCC(=O)N1CCCC1 | inactive |
| COc1ccc(-c2nnc3n2CCCCC3)cc1 | inactive |
| COc1cccc(C(=O)Nc2cccnc2)c1OC | inactive |
| O=C(O)COCC(=O)NCc1csc2ccc(Cl)cc12 | inactive |
| Cc1nonc1NC(=O)c1oc2ccccc2c1C | 9.28 µM (active) |
| CN(C(=O)COC(=O)CCCc1c[nH]c2ccccc12)c1c(N)n(Cc2ccccc2)c(=O)[nH]c1=O | inactive |
| CCN(CC(=O)Nc1cc(Cl)ccc1C)C(=O)CSCc1ccc(C)cc1 | inactive |
| O=C(Nc1ccc(F)cc1)C(=O)c1cn(CC(=O)N2CCOCC2)c2ccccc12 | inactive |
| Oc1c(Cl)cc(Cl)c(Cl)c1Cc1c(O)c(Cl)cc(Cl)c1Cl | 11.7 µM (active) |
| O=C(CCCN1C(=O)/C(=C/c2ccco2)SC1=S)Nc1ccccc1 | inactive |
| COc1ccc(C(=O)Nc2ccc(S(=O)(=O)NC(C)C)cc2)cc1 | inactive |
| COc1cccc(N2C(=O)CC(N3CCc4ccccc4C3)C2=O)c1 (centres undefined) | inactive |
| CN(Cc1ccccc1)C(=O)c1cccc(C(=O)N(C)Cc2ccccc2)c1 | inactive |
| Cc1cccc(-[n+]2c(-c3cccc(Br)c3)[nH]c3nc4ccccc4nc32)c1 | 13.1 µM (active) |
| CCOc1ccc2[nH]c(=O)c(CN(CCCO)S(=O)(=O)c3ccc(F)cc3)cc2c1 | inactive |
| CCc1ccc(S(=O)(=O)N/N=C\c2ccc([N+](=O)[O-])o2)cc1 | inactive |
| Cc1ccc(-c2c[n+](CC(=O)Nc3ccccc3)c3n2CCC3)cc1 | 7.38 µM (active) |

| Structure (SMILES) | Potency |
| --- | --- |
| COc1ccc(Cn2c(-c3ccc(Cl)cc3)c[n+]3ccccc23)cc1 | 0.522 µM (active) |
| CC(C)(CNC(=O)Cc1ccc(Cl)cc1Cl)N1CCOCC1 | inactive |
| COc1ccc(Nc2ncnc3sc(C)cc23)cc1 | inactive |
| COCCn1c(C)cc(C(=O)CSc2nnc(C3CC3)n2C2CC2)c1C | inactive |
| Cc1ccc(NC(=O)NC2CCCCC2)cc1S(=O)(=O)N1CCOCC1 | inactive |
| CCOC(=O)N1CCC(c2cc(=O)n(-c3ccccc3)[nH]2)CC1 | 9.28 µM (active) |
| COc1nc(N=C(N)N)nc2c(C)cccc12 | 1.65 µM (active) |
| Clc1ccc(CN2CCCCCC2)cc1Cl | inactive |
| OC(CNCc1ccc(Cl)c(Cl)c1)c1ccccc1 (centres undefined) | 5.86 µM (active) |
| O=C(NC1CCN(Cc2ccccc2)CC1)c1ccccc1F | inactive |
| CCc1cc(=O)oc2c(C)c(OCC(=O)NCCN3CCOCC3)ccc12 | inactive |
| CCN(c1ccccc1)S(=O)(=O)c1cc2c(cc1C)n(C)c(=O)c(=O)n2C | inactive |
| C/C(=N\OCC(=O)O)c1ccc(Cl)cc1 | inactive |
| O=C(Nc1nc2ccc([N+](=O)[O-])cc2s1)c1ccncc1 | inactive |
| CCS(=O)(=O)Nc1ccc(C2=NN(C(C)=O)C(c3cccs3)C2)cc1 (centres undefined) | inactive |
| COc1ccccc1C(=O)NCCC(=O)NN1C(=O)NC2(CCCCC2)C1=O | inactive |
| CCC(NC(=O)c1cc(COc2ccc(F)c(F)c2)on1)c1ccncc1 (centres undefined) | inactive |
| CCOc1ccc(NC(=O)CSc2nc3ccccc3c(=O)n2Cc2cccs2)cc1 | inactive |
| COc1ccc(C(CNC(=O)c2ccc(NS(=O)(=O)c3ccc(F)c(C)c3)cc2)N(C)C)cc1 (centres undefined) | 14.7 µM (active) |
| Cc1cccc(N(C(=O)c2ccc(CN3CCOCC3)o2)C(C(=O)NC2CCCCC2)c2ccc(F)cc2)c1 (centres undefined) | inactive |
| O=C(/C=C(O)/C=C/c1ccc(O)cc1)/C=C/c1ccc(O)cc1 | inactive |
| COc1ccc(S(=O)(=O)N2CCC(C(=O)N3CCOCC3)CC2)cc1OC | inactive |
| CSc1ccccc1NC(=O)COC(=O)CCCOc1ccc(C)cc1 | inactive |
| CC1=C(C/C=C(\C)CCCC(C)CCCC(C)CCCC(C)C)C(=O)c2ccccc2C1=O (centres undefined) | 10.7 µM (active) |
| COc1cccc(/C=C/C(=O)OCC(=O)N2CCN(c3ccccc3)CC2)c1 | inactive |
| O=C(c1ccc(Cn2cc([N+](=O)[O-])cn2)o1)N1CCCC1 | inactive |

| Structure (SMILES) | Potency |
| --- | --- |
| CCCCn1c(N)c(N(CCOC)C(=O)c2sc3ccccc3c2Cl)c(=O)[nH]c1=O | inactive |
| O=C1C=C(c2cccc(Br)c2)C[C@@H](c2ccc(F)cc2)C1 | 2.94 µM (active) |
| CSCCC(NC(=O)c1ccco1)C(=O)NCCc1ccc(F)cc1 (centres undefined) | inactive |
| CC1=C(C(=O)OC2CCCCC2)C(c2ccccc2F)NC(=O)N1 (centres undefined) | inactive |
| CCCSc1nc2sc3c(c2c(=O)n1-c1ccc(OC)cc1)CCN(C)C3 | 7.38 µM (active) |
| COc1ccc(NC(=O)CSc2ccc(-c3ccco3)nn2)c(OC)c1 | inactive |
| CCOc1ccc(C(=O)COC(=O)c2ccc(-n3cnnn3)cc2)cc1 | inactive |
| CCNC(=O)c1ccc(OCC(=O)Nc2ccc(F)cc2)c(OC)c1 | inactive |
| Cc1ccccc1N1CCN(C2CCCN(C(=O)c3cn4c(C)cccc4n3)C2)CC1 (centres undefined) | inactive |
| O=C(Nc1ccc2c(c1)OCCO2)c1ccc(Cl)c(S(=O)(=O)N2CCCCC2)c1 | 6.57 µM (active) |
| COc1cccc(NC(=O)NCc2ccc(F)cc2)c1 | inactive |
| Cc1ccc(C)c2[nH]c(=O)c(CN(Cc3cccnc3)C(=S)NCc3ccco3)cc12 | 9.28 µM (active) |
| O=C1N=C(N2CCOCC2)S/C1=C\C=C/c1ccccc1 | inactive |
| Cc1ccc(NC(=O)CNCc2ccccn2)cc1S(=O)(=O)N(C)C | 16.5 µM (active) |
| N#CCSc1nn(-c2ccc(F)cc2)c(=S)s1 | 5.86 µM (active) |
| O=C(CSc1nc(Nc2ccccc2)nc(N2CCOCC2)n1)Nc1cc(Cl)ccc1O | 1.17 µM (active) |
| CCOc1cc2[nH]c(=O)n(Cc3ccc(C(=O)NCCCN4CCCC4=O)cc3)c(=O)c2cc1OCC | inactive |
| CC(=O)N1CCN(C(=O)C2(NC(=O)Nc3ccc(C)cc3)CCCCC2)CC1 | inactive |
| Cc1ccnc(N2CCN(C(=O)CSc3nc4ccccc4nc3N3CCCCC3)CC2)c1 | 13.1 µM (active) |
| O=C(NCc1ccc2c(c1)OCO2)c1cc(F)c(F)cc1Cl | inactive |
| Cc1c(Cl)cccc1NC(=O)CSc1ccc(-c2cccnc2)nn1 | inactive |
| CN(C(=O)COc1ccccc1)c1nnc(-c2ccncc2)s1 | inactive |
| Cc1ccsc1C(=O)NC1CCCCC1C (centres undefined) | inactive |
| O=C(Nc1ccon1)c1sc2ccccc2c1Cl | inactive |
| CCOC(=O)C(C)n1cnc2c(nnn2-c2ccc(F)cc2)c1=O (centres undefined) | inactive |
| Cc1ccc(C(=O)N(CC(=O)NC2CCCC2)c2ccc(F)cc2)s1 | inactive |

| Structure (SMILES) | Potency |
| --- | --- |
| COCc1ccc(CN2CCC(Oc3ccc(C(=O)NCc4ccccn4)cc3)CC2)o1 | inactive |
| Cc1ccc(NS(=O)(=O)c2ccc(-c3coc(C)n3)cc2)c(C)c1 | inactive |
| Cc1cc(Cl)c2oc(C(=O)NC(C)c3ccncn3)c(C)c2c1 (centres undefined) | inactive |
| Cc1ccc(S(=O)(=O)Nc2ccc3ncccc3c2)cc1 | inactive |
| Cc1ccc(S(=O)(=O)CC(=O)NC(C)c2ccccc2)cc1 (centres undefined) | inactive |
| CC(C)(C)N(Cc1ccccc1)C(=O)c1ccncc1 | inactive |
| COc1cc(C(=O)NCC2(c3ccccc3)CCCC2)ccc1OC(C)C | 14.7 µM (active) |
| Cc1cc(C(=O)N2CCN(c3ccccn3)CC2)c(C)o1 | inactive |
| CC(C)CCN1CCC(C)(NC(=O)c2ccccc2)C1=O (centres undefined) | inactive |
| CCOC(=O)N1CCN(CC(=O)c2c(C)[nH]c3ccccc23)CC1 | inactive |
| CCCCN(C(=O)C1CCC1)c1c(N)n(Cc2ccccc2)c(=O)[nH]c1=O | inactive |
| CN1CN(C)c2ccc([N+](=O)[O-])c3cccc1c23 | inactive |
| O=C(NCc1ccc(F)cc1)C1CCN(C(=O)Nc2ccc(F)cc2)CC1 | inactive |
| COc1ccc(C(=O)O)cc1S(=O)(=O)NCc1cccnc1 | inactive |
| Fc1ccccc1C(c1nnnn1Cc1ccc2c(c1)OCO2)N1CCN(Cc2ccccc2)CC1 (centres undefined) | 6.57 µM (active) |
| CC1C(=O)Nc2ccccc2N1C(=O)c1c(F)cccc1F (centres undefined) | inactive |
| COc1ccccc1OCC(=O)OCc1cc(-c2ccco2)on1 | inactive |
| COc1cc2[nH]c(=O)n(CCC(=O)NC3CCN(Cc4ccccc4)CC3)c(=O)c2cc1OC | inactive |
| O=C(NC1CC1)C(Cc1ccccc1)NS(=O)(=O)c1ccccc1F (centres undefined) | inactive |
| COc1cc(N=Cc2c(O)c3ccccc3oc2=O)c(OC)cc1Cl | inactive |
| COc1ccc(C(=O)NCC(=O)N/N=C/c2ccc([N+](=O)[O-])s2)cc1OC | inactive |
| COc1ccc(S(=O)(=O)NC(C)C(=O)NCc2ccncc2)cc1Cl (centres undefined) | inactive |
| O=C1c2ccccc2C(=O)N1c1cccc2ccccc12 | inactive |
| Cc1ccccc1NC(=O)c1ccccc1NS(=O)(=O)c1cccc2cccnc12 | inactive |
| COc1ccc(/C(C)=N\NC(=O)c2ccc(-c3ccccc3)cc2)c(F)c1 | inactive |
| CCOC(=O)C1CCN(Cc2nnc(-c3cccc(Br)c3)o2)CC1 | inactive |
